Assay results from PubChem BioAssay AID743156 (Broad Institute, 2013).
The other results are listed elsewhere or left out. Calls of active or inactive are those of the source.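 Rule for the calls: active = mean inhibition across replicates of at least 20% with every single replicate also at 20% or more; inconclusive = mean inhibition at least 20% but some replicate falls below 20%; inactive = mean inhibition under 20% and not all replicates reach it.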

Test system: PglD UDP-4-amino-sugar N-acetyltransferase (Campylobacter jejuni)
Assay: inhibition of C. jejuni PglD N-acetyltransferase – biochemical, DTNB absorbance, single point, cherry-picked samples, confirmation (AID 743156);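 note: initial rate of CoA release by acetyl transfer from AcCoA to the UDP-4-amino sugar; 0% = median of neutral control wells and 100% = median of positive control wells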
Conditions: Purified C. jejuni PglD, DTNB absorbance 412 nm; at 20 µM; hits give high values

SMILES: c1ccc2sc(N3CCNCC3)nc2c1
- inhibition: 8.98% (inactive)
